# Rows were chosen to be rich in hits. Some 2.8% of all compounds tested hit in one or more screens of this group.
# POLI inh – inhibitors of human DNA polymerase iota; Q9UNA4; Pol iota fluorescent replication assay, 10 min; Potency, µM (highest dose often 115 µM), for inactives: top-dose activity, negative = inhibition, hits mostly inhibitors; 390,000 compounds, 1% hits; AID 588590; further: potency means the concentration at half of the fitted maximal effect
# Target sequence (Q9UNA4 whole entry, looked up): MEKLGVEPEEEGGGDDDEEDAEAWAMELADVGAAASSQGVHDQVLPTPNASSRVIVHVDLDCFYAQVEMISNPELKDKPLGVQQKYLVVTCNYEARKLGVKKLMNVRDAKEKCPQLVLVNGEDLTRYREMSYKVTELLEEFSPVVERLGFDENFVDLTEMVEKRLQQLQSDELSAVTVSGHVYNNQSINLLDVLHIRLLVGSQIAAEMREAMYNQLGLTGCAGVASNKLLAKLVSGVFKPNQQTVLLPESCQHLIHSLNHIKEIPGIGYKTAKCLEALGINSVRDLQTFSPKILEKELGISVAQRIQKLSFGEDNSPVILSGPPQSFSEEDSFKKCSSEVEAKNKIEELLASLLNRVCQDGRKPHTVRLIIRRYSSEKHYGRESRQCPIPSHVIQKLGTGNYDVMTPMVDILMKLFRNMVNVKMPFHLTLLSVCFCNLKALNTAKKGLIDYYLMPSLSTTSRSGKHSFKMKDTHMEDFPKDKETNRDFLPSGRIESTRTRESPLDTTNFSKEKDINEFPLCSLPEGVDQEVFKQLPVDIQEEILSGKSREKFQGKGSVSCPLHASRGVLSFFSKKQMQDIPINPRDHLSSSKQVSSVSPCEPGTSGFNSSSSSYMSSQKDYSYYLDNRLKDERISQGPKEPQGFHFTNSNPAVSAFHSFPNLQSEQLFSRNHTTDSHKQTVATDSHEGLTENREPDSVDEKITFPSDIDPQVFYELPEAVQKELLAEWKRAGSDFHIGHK
#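 Pol iota at 10 nM preincubated 15 min with compounds at room temperature; reaction started with fluorescent substrate, 50 nM final. Fluorescence read kinetically at 0 and 10 min; buffer-only wells as negative control.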
# Pol eta inh-1 – DNA polymerase eta (human) inhibition | 390,000 compounds, 1.2% hits | Q9Y253 | recombinant Pol eta, fluorescent DNA replication assay | Potency, µM (series often up to 114 µM), inactives show top-dose activity change, negative = inhibition, hits mostly inhibitors | AID 588591; further: potency means the concentration at half of the fitted maximal effect; on the % scale 0 is the no-effect control and ±100 the full control effect
#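 Pol eta (10 nM) was preincubated with compounds for 15 min at room temperature, after which fluorescent replication substrate (50 nM final) was added to start the reaction. Fluorescence was read kinetically at 0 and 10 min.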
# Pol kappa inh-1 – inhibitors of human DNA polymerase kappa; Q9UBT6; purified Pol kappa, fluorescent DNA synthesis assay, 10 min; Potency, µM (series often up to 107 µM), for inactives: at the highest dose activity, negative = inhibition, actives largely listed as inhibitors; 400,000 compounds, 0.53% hits; AID 588579; further: potency means the concentration at half of the fitted maximal effect; on the % scale 0 is the no-effect control and ±100 the full control effect
#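 First, compounds were pin-transferred onto 10 nM Pol kappa. After 15 min at room temperature, substrate was added to 50 nM final. Fluorescence was then measured kinetically at 0 and 10 min.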
# WRN inhibitor – inhibitors of human WRN helicase; 360,000 compounds, 0.46% hits; WRN helicase unwinding, fluorescent forked duplex, kinetic; Potency, µM (doses to about 114 µM), inactives show top-dose activity change, negative = inhibition, usual class: inhibitors; Q14191; AID 651768; further: potency means the concentration at half of the fitted maximal effect; on the % scale 0 is the no-effect control and ±100 the full control effect; nearly all actives have a fitted effect of over 55% in size
#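 WRN at 20 nM final was preincubated with compound for 15 min at room temperature; reaction started with 100 nM forked duplex oligonucleotide carrying fluorophore and quencher plus 2 mM ATP (final). Unwinding followed kinetically by red fluorescence (ex 525/em 598 nm).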
# PI5P4K alpha inh – inhibitors of human PI5P4K alpha; PI5P4Kalpha enzyme, ADP-Glo luminescence, 60 min; stronger effect = lower value; P48426; AID 652105; 330,000 compounds, 1.2% hits; max response, %; active means max response of -50% or lower; inconclusive means between -30% and -50%; inactive means -30% or higher; further: value at the top dose of about 77 µM; on the % scale 0 is the no-effect control and ±100 the full control effect
#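 Luminescence from ADP-Glo served as readout of PI5P4Kalpha activity in a qHTS format. Reaction: enzyme, substrate, compound, ATP at 5 microM final, 60 min at RT.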
# POLB inh – DNA polymerase beta (human) inhibition; P06746; Pol beta primer extension/strand displacement, fluorescence kinetic; Potency, µM (series often up to 114 µM), inactives show top-dose activity change, negative = inhibition, usual class: inhibitors; 340,000 compounds, 1.3% hits; AID 485314; further: potency means the concentration at half of the fitted maximal effect; on the % scale 0 is the no-effect control and ±100 the full control effect
#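 Reaction started by 50 nM substrate onto compound-treated Pol beta (10 nM, 15 min preincubation, room temperature); plates read at 0 min and 10 min. Normalized concentration-effect data fitted by four-parameter Hill equation.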
# PGK validate – TbPGK inhibition, hit validation; shares compounds with Pol kappa inh-1; TbPGK coupled GAPDH assay, Kinase-Glo luminescence; Potency, µM (top dose mostly 57.5 µM), without a hit: at the top dose activity change, negative = inhibition, usual class: inhibitors; 500 compounds, 79% hits; AID 686980; further: potency means the concentration at half of the fitted maximal effect; on the % scale 0 is the no-effect control and ±100 the full control effect; nearly all actives have a fitted effect of over 65% in size
# Pol iota confirm – Human Pol iota inhibitor confirmatory assay. AID 720496. 1,500 compounds, 77% hits. Pol iota primer extension, TAMRA/BHQ fluorescence. Potency, µM, actives largely listed as inhibitors. shares compounds with Pol kappa inh-1; further: potency means the concentration at half of the fitted maximal effect
# GALK inh confirm – confirmation of human galactokinase (GALK) inhibitors; purified GALK, Kinase-Glo ATP depletion luminescence; Potency, µM (titrated, usually from 115 µM), for inactives: top-dose activity, negative = inhibition, most hits filed as inhibitors; 150 compounds, 70% hits; shares compounds with Pol eta inh-1
# GALK redox cs – redox cycling activity in phenol red-HRP assay; shares compounds with Pol eta inh-1; Potency, µM (titrated, usually from 115 µM), for the others: at the top dose activity change, negative = H2O2 signal, hits mostly inhibitors; Phenol red-HRP H2O2 redox cycling, absorbance 600 nm; AID 2035; 150 compounds, 40% hits
# HEK293 tox – HEK-293 cytotoxicity, GALK inhibitor secondary; shares compounds with Pol eta inh-1; HEK-293 viability, ATP luminescence (CellTiter-Glo), 24/48 h; Potency, µM (top dose mostly 46.1 µM), for the others: top-dose activity change, negative = cytotoxicity, actives largely listed as inhibitors; 170 compounds, 10% hits; AID 2547; further: potency means the concentration at half of the fitted maximal effect; on the % scale 0 is the no-effect control and ±100 the full control effect
# Pol kappa inh-2 – Pol kappa (human) inhibition, cherry-pick confirmation; purified Pol-kappa, fluorescent strand-displacement substrate; Potency, µM, actives largely listed as inhibitors; shares compounds with Pol eta inh-1; 920 compounds, 76% hits; further: potency means the concentration at half of the fitted maximal effect
# Pol eta inh-2 – confirmation of human DNA polymerase eta inhibitors. Pol eta primer extension, TAMRA/BHQ fluorescence, 10 min. 2,600 compounds, 64% hits. Potency, µM, actives largely listed as inhibitors. shares compounds with Pol eta inh-1; further: potency means the concentration at half of the fitted maximal effect
# * = called active by the depositor; ? = inconclusive; nt = no result shown; [ ] = remark or other dose. Unless noted, the call rests on the fitted dose curve; in most records, active means well fitted curve in the direction sought with a large enough effect; inconclusive means small, poorly fitted or top-dose-only effect, or another doubt; inactive means no such curve, though single readings can be large; an effect the other way counts as inactive or inconclusive.
SMILES,POLI inh,Pol eta inh-1,Pol kappa inh-1,WRN inhibitor,PI5P4K alpha inh,POLB inh,Pol iota confirm,Pol eta inh-2,others
Cc1ccc(-c2cc(C(=O)Nc3ccc(S(=O)(=O)Nc4ncccn4)cc3)c3ccccc3n2)cc1,-11%,?,-3%,-16%,?,?,nt,nt,
COc1cccc(-c2ccc3nnc(SCC(=O)Nc4ccc(NC(C)=O)cc4)n3n2)c1,?,?,-11%,?,-4,nt,?,?,
C(=C\c1nc2ccccc2[nH]1)/c1ccccc1,6%,-2%,-20%,-19%,nt,4%,nt,nt,PGK validate=16µM*
COc1cccc2c1Oc1ncccc1N(c1ccc(C(=O)NCc3ccccc3Cl)s1)C2,1%,-5%,-10%,nt,nt,-2%,nt,nt,
COc1ccc(CN(Cc2ccccc2)C(=O)Nc2ccccc2)cc1COc1ccc(NC(C)=O)cc1,45%,nt,-11%,nt,nt,nt,nt,nt,
Cc1ccc(NC(=O)CN2C(=O)N/C(=C\c3cccn3-c3cccc(C(=O)O)c3)C2=O)cc1,14µM*,3.5µM*,45µM*,28µM*,-76*,4µM*,19*,27*,PGK validate=15µM*;Pol kappa inh-2=42*
Nc1cccc2cc(S(=O)(=O)O)ccc12,4µM*,4µM*,10µM*,?,?,nt,75*,27*,Pol kappa inh-2=19*
C=C(C)C(=O)Nc1ccc2c(c1)OCCOCCOCCO2,?,22µM*,79µM*,?,-74*,10µM*,nt,19*,PGK validate=?
COc1ccc2cc(C(N)=O)c(=Nc3ccc(C)cc3)oc2c1,45%,-3%,-11%,1%,8,18%,nt,nt,GALK inh confirm=-15%;GALK redox cs=-4%;HEK293 tox=?
COc1cccc(N=c2oc3ccc(OC)cc3cc2-c2nc3ccccc3[nH]2)c1,?,45µM*,-36%,?,nt,?,34*,76*,
Cn1cnc(S(=O)(=O)N2CCC(C(=O)NCc3ccccc3Cl)CC2)c1,33%,-17%,-1%[60.1 µM],nt,nt,0%,nt,nt,
Cc1cccc(C(=O)Nc2cccc(OCc3cc(=O)n4ccccc4n3)c2)c1,-16%,9%,-7%[60.1 µM],nt,nt,0%,nt,nt,
c1ccn2cc(-c3ccc4c(c3)OCCO4)nc2c1,?,-8%,-5%,-11%,-14,5%,nt,nt,PGK validate=?
O=C(O)c1cccc(S(=O)(=O)Nc2ccc3[nH]c(=O)[nH]c3c2)c1,?,-2%,-23%,-17%,?,-25%,nt,nt,
COC(=O)c1ccc(-c2ccc(C(c3c(C)[nH][nH]c3=O)c3c(C)[nH][nH]c3=O)o2)cc1,3.5µM*,25µM*,?,?,?,20µM*,?,76*,
C=CCOc1ccc(C=NNc2ccc(S(=O)(=O)Nc3ccccc3C(=O)O)cc2[N+](=O)[O-])cc1OC,14µM*,?,?,50µM*,-83*,nt,19*,85*,PGK validate=5.2µM*;Pol kappa inh-2=?
COc1cc(/C=C2/C(=N)N3C(=NC2=O)SN=C3S(C)(=O)=O)ccc1OS(=O)(=O)c1ccc(C)cc1,?,79µM*,-28%,?,-79*,?,?,30*,
C=C1C=C(C(F)(F)F)n2ncc(C(=O)NCc3ccc(F)cc3)c2N1,14%,nt,-17%,nt,nt,nt,nt,nt,
CCN(CC(=O)Nc1ccc2c(c1)OCCO2)C(=O)CC(NC(C)=O)c1ccccc1 (stereo not drawn),10%,-1%,-20%,-3%,1,nt,nt,nt,
O=C(O)c1cc(O)c2c(c1)[C@@H]([C@H]1c3cc(C(=O)O)cc(O)c3C(=O)c3c(O[C@@H]4O[C@H](CO)[C@@H](O)[C@H](O)[C@H]4O)cccc31)c1cccc(OC3O[C@H](CO)[C@@H](O)[C@H](O)[C@H]3O)c1C2=O (stereo partly drawn),-107%,-100%,-97%,1.1µM*,-89*,nt,3*,6*,PGK validate=2.6µM*;Pol kappa inh-2=2.7*
O=C(N/N=C/c1cccc(F)c1)c1cc(-c2ccco2)nc2ccccc12,?,2.2µM*,18µM*,56µM*,-88*,-102%,8.4*,13*,PGK validate=5.8µM*
COc1ccc(NC(=O)CSc2c3c(nc4ccc(Cl)cc24)CCCC3)cc1Cl,1%,11%,3%,nt,nt,17%,nt,nt,
S=c1[nH]nc(-c2cc(-c3ccccc3)n[nH]2)n1/N=C/C=C/c1ccco1,14µM*,22µM*,50µM*,?,-96*,22µM*,?,30*,Pol kappa inh-2=24*
CCCc1nc2c(=O)n(C)c(=O)nc-2n(C)n1,-97%,0.89µM*,6%,-31%,0,?,1.5*,2.7*,PGK validate=1.5µM*;GALK inh confirm=0.94µM*;GALK redox cs=0.67µM*;HEK293 tox=10µM*
O=C(Nc1ccc(Cl)cc1)c1ccc2c(c1)S(=O)(=O)c1ccccc1C2=O,6%,0%,13%,6%,-4,nt,nt,nt,
Cc1n[nH]c(C)c1Sc1ccccc1[N+](=O)[O-],108%,-21%,-9%,-6%,-1,-27%,nt,nt,
O=C(/C=C/c1ccc(Br)cc1)NC(=S)Nc1ccc(S(=O)(=O)Nc2nccs2)cc1,16%,?,-5%,-27%[11.6 µM],-7,?,15*,17*,
O=C(CSc1nccc(=O)[nH]1)N1N=C2/C(=C/c3ccco3)CCCC2C1c1ccco1 (stereo not drawn),45µM*,25µM*,?,?,-58*,28µM*,38*,30*,

# Screening results: PubChem BioAssay, National Center for Advancing Translational Sciences (NCATS)
